Only some compounds are listed: those with a hit (about 7.6% of all), similar ones and a draw of the others.
BRCA1 expr act = qHTS Assay to Identify Small Molecule Activators of BRCA1 Expression | MCF7-BRCA1-FFLuc reporter, luminescence, 48 h; response scale: scaled: vehicle 0%, 10 µM genistein 100% | Potency, µM (highest dose often 46.1 µM), without a hit: at the top dose activation, most hits filed as activators | 380,000 compounds, 1.1% hits | AID 624202, 2012; also: potency is read from the fitted curve at half-maximal effect; nearly all actives have a fitted effect of over 80% in size
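First, MCF7-BRCA1-FFLuc cells (2000/well) attach for 2 h; next, compounds are pin-added and incubated 48 h at 37 °C; finally, luciferase reagent is added and luminescence read after 15 min.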
Giardia kill = Small Molecules that selectively kill Giardia lamblia: qHTS | Giardia lamblia trophozoite viability | activity change, % at 7.66 µM, hits read low | 340,000 compounds, 0.15% hits | AID 540267, 2011; in the data active = activity change below about -80%; inconclusive = between about -30% and that limit;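 also: parasites exposed to compound for two days anaerobically before the ATP read; % is scaled to controls: 0 for no effect and ±100 for the full control effect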
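Luminescent ATP signal served as the viability read-out, measured 15-30 min after adding ATP detection reagent to trophozoites that had been incubated with compounds for 48 hrs at 37 deg C anaerobically at 100 cells/well.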
p53 reactivator = qHTS assay for re-activators of p53 using a Luc reporter. 320,000 compounds, 0.063% hits. H1299 p53-A138V BP100-luciferase reporter, luminescence, 24 h. Potency, µM (highest dose often 92.2 µM), without a hit: at the top dose activity change, positive = activation, usual class: activators; also: potency is read from the fitted curve at half-maximal effect; % of control where 0% means no effect; nearly all actives have a fitted effect of over 45% in size
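p53-null H1299 cells stably carrying temperature-sensitive p53-A138V and a BP100-luciferase reporter were pinned with compounds (4-point, 1:5 series) and held 24 hrs at 37 deg C. Luminescence was read 10 min after detection reagent.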
RORg inh = qHTS for inhibitors of ROR gamma transcriptional activity | Drosophila S2 Gal4-RORgamma UAS-luciferase reporter, 20 h | Potency, µM (top dose mostly 53.6 µM), for inactives: top-dose activity change, negative = inhibition, most hits filed as inhibitors | 310,000 compounds, 5.4% hits | AID 2551, 2010; also: potency is read from the fitted curve at half-maximal effect; % is scaled to controls: 0 for no effect and ±100 for the full control effect; nearly all actives have a fitted effect of over 60% in size
Target sequence (P51450 whole entry, looked up, the tested form may be a part): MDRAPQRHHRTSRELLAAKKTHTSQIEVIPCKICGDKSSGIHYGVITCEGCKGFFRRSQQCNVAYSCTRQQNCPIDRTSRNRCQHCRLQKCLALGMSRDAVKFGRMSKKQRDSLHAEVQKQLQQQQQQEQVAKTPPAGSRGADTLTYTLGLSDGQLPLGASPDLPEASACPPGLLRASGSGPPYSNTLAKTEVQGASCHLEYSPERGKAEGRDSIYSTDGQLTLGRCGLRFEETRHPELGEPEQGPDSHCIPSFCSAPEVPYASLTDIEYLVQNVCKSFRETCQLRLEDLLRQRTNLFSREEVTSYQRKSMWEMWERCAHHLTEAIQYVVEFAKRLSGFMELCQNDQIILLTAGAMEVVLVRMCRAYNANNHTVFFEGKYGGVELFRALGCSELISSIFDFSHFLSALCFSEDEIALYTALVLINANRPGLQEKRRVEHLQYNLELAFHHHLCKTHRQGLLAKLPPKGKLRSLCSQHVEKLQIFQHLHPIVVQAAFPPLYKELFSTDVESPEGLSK
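Luciferase reporter read in Schneider cells carrying Gal4-RORγ (mouse) and UAS-Photinus luciferase; cells given compound 1 h before 700 uM copper sulfate induction, then incubated 20 h at ambient temperature.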
Gal4-VP16 FLuc = VP16 counterscreen qHTS for inhibitors of ROR gamma transcriptional activity; 310,000 compounds, 3.5% hits; Potency, µM (top dose mostly 53.6 µM), for inactives: at the top dose activity, negative = inhibition, actives largely listed as inhibitors; AID 2546, 2010; Drosophila S2 Gal4-VP16 UAS-luciferase, luminescence, 20 h;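 also: Gal4-VP16 expression switched on by copper sulfate through the metallothionein promoter; potency is read from the fitted curve at half-maximal effect; % is scaled to controls: 0 for no effect and ±100 for the full control effect; nearly all actives have a fitted effect of over 50% in size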
ELG1 repair inh = qHTS screen for small molecules that inhibit ELG1-dependent DNA repair in human embryonic kidney (HEK293T) cells expressing luciferase-tagged ELG1. HEK293T ELG1-luciferase reporter, luminescence, 16 h; DNA damage induced by 5-fluorouridine. Potency, µM (doses to about 46.1 µM), for the others: top-dose activity change, negative = inhibition, hits mostly inhibitors. 330,000 compounds, 2.3% hits; also: potency is read from the fitted curve at half-maximal effect; % is scaled to controls: 0 for no effect and ±100 for the full control effect; nearly all actives have a fitted effect of over 55% in size
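DMSO vehicle served as the neutral condition. Each well held 2,000 cells given 5-fluorouridine plus compound; after 16 hr at 37 °C/5% CO2, ONE-Glo was added and luciferase measured 30 min later.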
* hit, by the source's call; ? = inconclusive; . = not tested or not shown; [ ] = dose if it differs, or a comment. Unless noted, calls follow the shape of the dose curve; as a rule, active = well fitted curve in the direction sought with a large enough effect; inconclusive = small, poorly fitted or top-dose-only effect, or another doubt; inactive = no such curve, though single readings can be large; an effect the other way counts as inactive or inconclusive.

SMILES	BRCA1 expr act	Giardia kill	p53 reactivator	RORg inh	Gal4-VP16 FLuc	ELG1 repair inh
CC1CC1C(=O)Nc1nc(-c2ccccn2)cs1 (configuration not stated)	3%	-4	16%	11µM*	?	-16%
COc1ccc(C(=O)NCc2nnc(SCC(=O)Nc3nc4ccccc4s3)o2)cc1OC	3%	-16	-2%	11µM*	8.9µM*	-6%
O=C(c1ccccc1)c1ccc(N2CCCC2)cc1	45%	4	?	?	9%	?
O=C(CCl)Nc1ccc2c(c1)OCO2	8%	5	-10%	18µM*	4%[10 µM]	8%
CCOC(=O)C1CCCN(C(=O)C2c3ccccc3Oc3ccccc32)C1 (configuration not stated)	-10%	-7	-2%	2%	-1%	2%
CCCCNC(=S)NNC(=O)c1nn(C)c(C)c1Cl	0%	-8	13%	?	-9%	15%
COC(=O)c1ccccc1NC(=O)c1cn(-c2ccc(C)c(C)c2)c(=O)c2ccccc12	-47%	-2	-6%	41%	2%	9.2µM*
COc1ccc(-n2c(SCC(=O)Nc3cccc(C(=O)O)c3)nnc2-c2ccco2)cc1	0%	1	-5%	-6%	-13%	-16%
CC(=O)C1=NN(c2ccccc2)C(c2cccs2)N1c1ccc(N(C)C)cc1 (configuration not stated)	-71%	-7	4%	-22%	?	16µM*
CCCOP(=O)(c1ccc(N(C)C)cc1)C(O)c1c(Cl)cccc1Cl (configuration not stated)	-6%	-18	-2%	9%	-5%	-19%
CCCCc1c(C)nc2ccc(OC)cc2c1SCCC(=O)O	-1%	3	7%	5%	-13%	11%
CC(Sc1nnnn1C)C(=O)Nc1ccc(N2CCOCC2)cc1 (configuration not stated)	39%	4	8%	15%	7%	21%
O=C(NNC(=S)Nc1ccccc1Cl)c1ccccc1Br	8.9µM*	-6	?	7.9µM*	?	?
NC1=NC(=O)C(c2ccccc2)C(=O)N1 (configuration not stated)	-6%	2	.	.	.	.
CCCCn1nc(C(=O)NCC(=O)Nc2c(C)cccc2C)c2ccccc2c1=O	-19%	-1	4%	.	.	-9%
COc1ccc(/C=N/OCC(=O)Nc2nc3ccccc3s2)cc1OC	33%	-3	-32%	2%	?	-4%
O=C(Nc1nc2ccccc2[nH]1)c1ccc([N+](=O)[O-])cc1	?	?	?	3.2µM*	?	?
COc1cc(NC(=O)c2cc3c(C)nc4ccccc4c3o2)cc(OC)c1OC	-18%	6	-5%	-9%	-2%	7.3µM*
COCCCN1CN(Cc2ccccc2)CNC1=S	4%	22	-6%	11µM*	?	1%
COc1ccccc1N1CCN(CC(=O)Nc2nccs2)CC1	0%	2	-3%	-6%	-6%	-24%
COc1ccc(-c2csc3ncnc(N4CCN(CCO)CC4)c23)cc1	-14%	-1	0%	-16%	15%	-27%
O=C(Nc1ccc(F)cc1F)Nc1ccc(F)cc1F	10µM*	-5	2%	-3%	?	-1%
FC(F)(F)c1ccc(Cl)c(-n2c(Cc3cccs3)n[nH]c2=S)c1	4%	3	-1%	?	5%	?
CCCCCCC(NC(=O)c1ccc(C)cc1)C(=O)O (configuration not stated)	-1%	0	-4%	.	.	?
O=C(CCC1CCN(C(=O)C2CC=CCC2)CC1)Nc1ccccc1 (configuration not stated)	-14%	.	.	.	.	.
SMILES	BRCA1 expr act	Giardia kill	p53 reactivator	RORg inh	Gal4-VP16 FLuc	ELG1 repair inh
COc1cccc(NC(=O)CN(C)C(=O)CCCNC(=O)c2ccc(Cl)cc2)c1	51%	-2	10%	.	.	?
O=C(CCS(=O)(=O)c1ccccc1)Nc1ncc([N+](=O)[O-])s1	-84%	-81*	?	?	?	0%
C=CCc1c(C)nc(SC(C)C)[nH]c1=O	-19%	-10	-1%	-36%	-2%	9%
Cc1ccc(S(=O)(=O)CCc2nnc(NC(=O)c3ccccn3)s2)cc1	0%	-3	?	?	7.1µM*	-26%
c1ccc2sc(-c3ccc4c(c3)OCO4)nc2c1	-41%	-26	?	?	2.2µM*	?
COc1ccc(CCn2c(-c3ccc(Cl)cc3)n[nH]c2=S)cc1OC	-13%	14	-4%	1.6µM*	?	-19%
C[C@@H]1CN([C@@H](C)CO)C(=O)CCCn2nncc2CO[C@@H]1CN(C)C(=O)c1cc(-c2ccccc2)on1	-1%	.	.	.	.	.
O=C(Oc1cccc(/C=N/NC(=O)c2ccccn2)c1)c1ccc([N+](=O)[O-])cc1	?	8	2%	?	?	3%
N#CCCn1cc(C(=O)Nc2ccc([N+](=O)[O-])cc2)c(-c2cc3ccccc3o2)n1	-32%	5	0%	?	-13%	-3%
O=C(Oc1ccc(C(=S)N2CCOCC2)cc1Br)c1ccccc1F	-3%	-16	-2%	2%	-6%	-8%
CCCC[C@@H]1CNC(=S)N1CCc1cccc(F)c1	-2%	-10	-4%	1.4µM*	4µM*	-2%
CCCCSc1ncc(C(=O)OCC)c(N)n1	3.5µM*	-4	?	13%	?	?
CC(C)Cc1ccc(/C=C/C(=O)N2CCCCC2)cc1	13µM*	-4	14%	25%	3%	?
CN(C)c1ccc(N/C=C/C(=O)c2ccco2)cc1	?	-25	?	-36%	11µM*	?
Cc1cccc(N2CCN(CC(=O)Nc3ccc(S(=O)(=O)N4CCOCC4)cc3)CC2)c1C	-9%	-11	-2%	31%	?	15µM*
O=C(CCS(=O)(=O)c1ccccc1)Nc1nc2ccc(F)cc2s1	-23%	0	?	.	.	0%
COc1ccccc1-c1coc2c(CN3CCN(CCO)CC3)c(O)ccc2c1=O	-13%	2	.	.	.	.
Cc1cccc(NC(=O)CSc2nnc(CSc3nc(C)cc(C)n3)o2)c1	-9%	3	-4%	14%	8%	9%
